Only a selection was taken, and hits are over-represented in it overall.
Shiga inhibitor: Shiga toxin inhibition. inhibition, % at 38.7 µM. AID 2315. Vero cells, Shiga toxin protein synthesis inhibition reporter. actives 9.2% (n = 290,000); in the data active = inhibition mostly above about 28%, no sharp cut-off; inactive = mostly below about 43%
TbPYK inhibitor: blocks Trypanosoma brucei pyruvate kinase | Q57TT1 | TbPYK enzyme, Kinase-Glo Plus ATP luminescence, 45 min | Potency, µM (highest dose often 76.8 µM), usual class: inhibitors | actives 0.12% (n = 410,000); active = well fitted curve in the direction sought with a large enough effect; inconclusive = small, poorly fitted or top-dose-only effect, or another doubt; inactive = no such curve, though single readings can be large; an effect the other way counts as inactive or inconclusive; also: nearly all actives have a fitted effect of over 50% in size
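Assay buffer: 50 mM TEA pH 7.2, 100 mM KCl, 10 mM MgCl2, 0.05% BSA, 0.01% Tween-20. Pyruvate kinase from T. brucei plus substrate met compound, then ADP (130 uM final). Luminescence was read post 45 min RT.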
SARS PLpro yeast: SARS-CoV PLP inhibition in yeast; S. cerevisiae expressing SARS-CoV PLpro, growth rescue; Potency, µM (series often up to 32.9 µM), hits mostly activators; actives 0.19% (n = 330,000); also: nearly all actives have a fitted effect of over 55% in size
LmPK inh: inhibitors of Leishmania mexicana pyruvate kinase; actives 0.37% (n = 290,000); Q27686; purified LmPK, Kinase-Glo ATP luminescence, 1 h; AID 1721; Potency, µM (doses to about 57.5 µM), most hits filed as inhibitors; active = well fitted curve in the direction sought with a large enough effect; inconclusive = small, poorly fitted or top-dose-only effect, or another doubt; inactive = no such curve, though single readings can be large; an effect the other way counts as inactive or inconclusive
Target sequence (Q27686 whole entry, looked up): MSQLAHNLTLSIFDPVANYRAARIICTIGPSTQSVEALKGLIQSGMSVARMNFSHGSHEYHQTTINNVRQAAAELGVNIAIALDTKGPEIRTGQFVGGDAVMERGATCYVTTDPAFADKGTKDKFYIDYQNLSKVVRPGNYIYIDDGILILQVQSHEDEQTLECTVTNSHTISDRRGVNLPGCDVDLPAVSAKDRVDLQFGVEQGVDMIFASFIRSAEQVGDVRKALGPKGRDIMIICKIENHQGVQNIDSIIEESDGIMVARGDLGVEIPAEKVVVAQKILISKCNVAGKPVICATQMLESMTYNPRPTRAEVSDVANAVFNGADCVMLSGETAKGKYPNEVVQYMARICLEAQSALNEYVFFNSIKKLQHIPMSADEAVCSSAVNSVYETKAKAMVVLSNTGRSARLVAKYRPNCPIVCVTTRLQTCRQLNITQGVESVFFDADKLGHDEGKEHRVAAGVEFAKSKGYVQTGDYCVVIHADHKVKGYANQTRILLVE
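Purified LmPK (0.1 nM) converted ADP (0.1 mM) to ATP with PEP (0.5 mM) in imidazole buffer pH 7.2 with KCl and MgCl2, 1 h at room temperature. ATP was read by Kinase-Glo luminescence; data normalized to uninhibited and no-enzyme controls.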
Cycloheximide cs: affects cycloheximide protein synthesis inhibition readout, counter-screen. cell reporter, cycloheximide protein synthesis inhibition counterscreen. max response, %. actives 12% (n = 300,000). AID 2314; in the data active = max response mostly above about 13%, no sharp cut-off; inactive = mostly below about 14%; also: read at 38.3 µM for the half of the compounds with a filed dose
NS1 inh: inhibitors of influenza NS1 protein function; Potency, µM (titrated, usually from 46.1 µM); actives 0.4% (n = 270,000); AID 2326; also: actives are rising curves; nearly all actives have a fitted effect of over 50% in size
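Compounds were scored for reversing the slow growth caused by influenza A NS1 in S. cerevisiae, measured by optical density at 600 nm. Assay medium contained 2% galactose at pH 6.0; NS1-free yeast of the same strain were the positive control.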
Each line names hits and unclear results; the compound was inactive in the other large screens. Unless noted, calls follow the shape of the full dose curve.

CCn1nc(C(=O)OCC(=O)Nc2nc(-c3ccc(OC)cc3)cs2)c2ccccc2c1=O	Shiga inhibitor 50, Cycloheximide cs 46
Cn1cc(CCNCc2cn[nH]c2-c2ccc(-c3ccccc3)cc2)cn1	Shiga inhibitor 54.0, Cycloheximide cs 30.8
Cn1c2ccsc2c2cnn(Cc3ccccc3F)c(=O)c21	none (no result: TbPYK inhibitor, SARS PLpro yeast, LmPK inh, NS1 inh)
O=C(/C=C/c1ccccc1)NCCC1=CCCCC1	Shiga inhibitor 40, Cycloheximide cs 38
Cc1ccc2nc(Nc3ccc(C)c(Cl)c3)c3nncn3c2c1	none
Cc1csc2nc(NC(=O)c3ccccc3)sc(=O)c12	Cycloheximide cs 12
Cc1ccc(C(=O)NCC(=O)OC(C)C(=O)NC2CCCCC2C)cc1C (configuration not stated)	none (no result: Shiga inhibitor, LmPK inh, Cycloheximide cs, NS1 inh)
COc1ccc(-c2cc(C)nc3c(-c4ccccc4)cnn23)cc1	Shiga inhibitor 90, Cycloheximide cs 41
CC(C)(C)C1CCc2c(sc3nc(SCC(=O)O)nc(N)c23)C1 (configuration not stated)	TbPYK inhibitor inconclusive, LmPK inh 25µM, Cycloheximide cs 16
COc1ccc(Nc2c(-c3ccc(Cl)cc3)nc3cnccn23)cc1OC	none (no result: Shiga inhibitor, SARS PLpro yeast, LmPK inh, Cycloheximide cs, NS1 inh)
NC(CSCc1cccc(Br)c1)C(=O)O (configuration not stated)	none (no result: NS1 inh)
Cc1ccccc1NC(=O)Cc1nc(COC(=O)c2ncc(Cl)c(Cl)c2Cl)cs1	none (no result: Shiga inhibitor, SARS PLpro yeast, LmPK inh, Cycloheximide cs, NS1 inh)
CC1=C(C(=O)Nc2ccccc2C(=O)NC2CCC(C)CC2)SCCO1 (configuration not stated)	Cycloheximide cs 16
COc1ccccc1CNC(=O)C1(C)CCN1C(=O)Cc1ccc(-c2ccccc2)cc1 (configuration not stated)	none (no result: Shiga inhibitor, SARS PLpro yeast, LmPK inh, Cycloheximide cs, NS1 inh)
Cc1ccc(Cn2cc(CN3CC(N4CCN(CCN(C)C)CC4)CS3(=O)=O)nn2)cc1 (configuration not stated)	none (no result: Shiga inhibitor, SARS PLpro yeast, LmPK inh, Cycloheximide cs, NS1 inh)
CCOc1ccc(C(=O)Nc2ccc(S(=O)(=O)N3CCCCC3c3cccnc3)cc2)cc1 (configuration not stated)	none (no result: Shiga inhibitor, SARS PLpro yeast, LmPK inh, Cycloheximide cs, NS1 inh)
CC(C)C[C@H]1C(=O)N2CCC[C@H]2[C@]2(O)O[C@](NC(=O)C3C=C4c5cccc6[nH]c(Br)c(c56)C[C@H]4N(C)C3)(C(C)C)C(=O)N12 (some centres not stated)	none (no result: Shiga inhibitor, SARS PLpro yeast, LmPK inh, Cycloheximide cs, NS1 inh)
O=C1N=C(N2CCOCC2)SC1=C1CCCCC1	Shiga inhibitor 81, LmPK inh inconclusive, Cycloheximide cs 75
COc1ccc(C2C(C(=O)NCc3ccccn3)CCC(=O)N2c2cc(OC)c(OC)c(OC)c2)cc1 (configuration not stated)	Shiga inhibitor 94, Cycloheximide cs 40 (no result: NS1 inh)
CCOC(=O)c1ccc(NC(=O)c2ccc3c(c2)c(C)c(C)n3Cc2ccc(F)cc2)cc1	none (no result: Shiga inhibitor, SARS PLpro yeast, LmPK inh, Cycloheximide cs, NS1 inh)
O=C(N/N=C/c1cc(Cl)ccc1O)c1cccnc1	Cycloheximide cs 13
COc1ccc(CC(=O)N2CCc3cc(OC)c(OC)cc3C2O)cc1OC (configuration not stated)	none
COC(=O)c1oc2ccccc2c1N	none
CCOc1ccc2nc(NC(=O)Cn3c(C)csc3=O)sc2c1	none (no result: Shiga inhibitor, LmPK inh, Cycloheximide cs, NS1 inh)
C/C(CC(=O)Nc1ccc(Cl)c(C(F)(F)F)c1)=N\NC(=O)c1cnccn1	Shiga inhibitor 74, Cycloheximide cs 41
O=C(O)c1ccccc1CSc1ccccn1	none (no result: NS1 inh)
COc1ccc(/C=N/NS(=O)(=O)c2ccccc2)cc1OS(=O)(=O)c1ccccc1	none
Cc1ccc(-c2csc(N(CC3CCCO3)C(=O)c3ccco3)n2)cc1 (configuration not stated)	Shiga inhibitor 40, Cycloheximide cs 23
CCOC(=O)c1cnn(-c2cccc(Cl)c2)c1N	Shiga inhibitor 61, Cycloheximide cs 34 (no result: TbPYK inhibitor)
COc1ccc(-n2ncc3c(NCCCN4CCOCC4)ncnc32)cc1	Shiga inhibitor 83, TbPYK inhibitor inconclusive, Cycloheximide cs 41
COc1ccc(C2=C/C(=C\c3ccc(OC(C)=O)cc3)C(=O)O2)cc1	Shiga inhibitor 86.9, Cycloheximide cs 40.3 (no result: NS1 inh)
Cc1ccccc1/C=C1\C(=O)Nc2ccc(F)cc21	none
C/C(=N\NC(=O)c1ccccc1[N+](=O)[O-])c1ccc(Br)s1	none
Cn1c2cc(C#N)sc2c2cnn(Cc3ccccc3F)c(=O)c21	none (no result: TbPYK inhibitor, SARS PLpro yeast, LmPK inh, NS1 inh)
Cc1cccc(N/C=C/c2onc(C)c2[N+](=O)[O-])c1	Shiga inhibitor 89.0, TbPYK inhibitor inconclusive, Cycloheximide cs 31.3 (no result: SARS PLpro yeast)
Cc1cc(NC(=O)c2ccc(C)s2)n(-c2nc3ccccc3[nH]2)n1	Shiga inhibitor 33
c1ccc2sc(NC3=NCN(C4CCCCCC4)CN3)nc2c1	none
CC(C)(C)c1cc(/C=C2\NC(=O)NC2=O)cc(C(C)(C)C)c1O	Cycloheximide cs 25
O=C(COc1ccccc1[N+](=O)[O-])N/N=C/c1cccc(OC(=O)c2ccc3c(c2)OCO3)c1	Shiga inhibitor 95, Cycloheximide cs 93
Cc1cccc(N2CCN(C(=O)CCn3c(=O)c4cccn4c4cccnc43)CC2)c1C	none (no result: Shiga inhibitor, SARS PLpro yeast, LmPK inh, Cycloheximide cs, NS1 inh)
CC(C(=O)NCc1cccc(Br)c1)n1ncn2cccc2c1=O (configuration not stated)	none (no result: Shiga inhibitor, SARS PLpro yeast, LmPK inh, Cycloheximide cs, NS1 inh)
O=C(Cn1c(-c2ccccc2)c[n+]2ccsc12)c1ccccc1	none
CN(C)S(=O)(=O)c1cccc(NC(=O)COC(=O)c2cc3ccccc3oc2=O)c1	Shiga inhibitor 134, Cycloheximide cs 51

High-throughput results from PubChem.
